{"source": "a collection of fitness landscapes (doi:10.1126/science.1257360)", "parents": {"B1": {"name": "PhoQ; a variant is named by its letters at X, in order, P23837 (parent)", "chain": "MKKLLRLFFPLSLRVRFLLATAAVVLVLSLAYGMVALIGYSVSFDKTTFRLLRGESNLFYTLAKWENNKLHVELPENIDKQSPTMTLIYDENGQLLWAQRDVPWLMKMIQPDWLKSNGFHEIEADVNDTSLLLSGDHSIQQQLQEVREDDDDAEMTHSVAVNVYPATSRMPKLTIVVVDTIPVELKSSYMVWSWFIYVLSANLLLVIPLLWVAAWWSLRPIEALAKEVRELEEHNRELLNPATTRELTSLVRNLNRLLKSERERYDKYRTTLTDLTHSLKTPLXXLQXXLRSLRSEKMSVSDAEPVMLEQISRISQQIGYYLHRASMRGGTLLSRELHPVAPLLDNLTSALNKVYQRKGVNISLDISPEISFVGEQNDFVEVMGNVLDNACKYCLEFVEISARQTDEHLYIVVEDDGPGIPLSKREVIFDRGQRVDTLRPGQGVGLAVAREITEQYEGKIVAGESMLGGARMEVIFGRQHSAPKDE"}}, "note": "The full ranking holds about 140,000 sequences; the median of “enrichment ratio after two sorts for PhoP signalling” is about 0, and the highest 2% start at about 11. This excerpt belongs to a sample that is enriched for the highest values."}
{"variants_of": "B1", "test": "enrichment ratio after two sorts for PhoP signalling (ratio (wild type AVST 3.29)); higher = more functional", "settings": "with PhoP (E. coli)"}
{"variant": "VSHV", "enrichment ratio": "≤ 0.25"}
{"variant": "ELII", "enrichment ratio": "≤ 0.25"}
{"variant": "DHGN", "enrichment ratio": "≤ 0.25"}
{"variant": "NHFI", "enrichment ratio": "≤ 0.25"}
{"variant": "QTFL", "enrichment ratio": 1.72}
{"variant": "YDLL", "enrichment ratio": "≤ 0.25"}
{"variant": "QRFQ", "enrichment ratio": "≤ 0.25"}
{"variant": "EHKV", "enrichment ratio": "≤ 0.25"}
{"variant": "LCMI", "enrichment ratio": "≤ 0.25"}
{"variant": "IHER", "enrichment ratio": "≤ 0.25"}
{"variant": "LAPE", "enrichment ratio": "≤ 0.25"}
{"variant": "VIMD", "enrichment ratio": "≤ 0.25"}
{"variant": "AMTG", "enrichment ratio": 2.78}
{"variant": "ASVM", "enrichment ratio": 12.1}
{"variant": "ASMK", "enrichment ratio": 17}
{"variant": "AITG", "enrichment ratio": 11.5}
{"variant": "ASVI", "enrichment ratio": 5.75}
{"variant": "VRSI", "enrichment ratio": "≤ 0.25"}
{"variant": "ASSI", "enrichment ratio": 15.8}
{"variant": "VHTG", "enrichment ratio": "≤ 0.25"}
{"variant": "ASVP", "enrichment ratio": "≤ 0.25"}
{"variant": "KSMK", "enrichment ratio": "≤ 0.25"}
{"variant": "ASRK", "enrichment ratio": "≤ 0.25"}
{"variant": "ASMA", "enrichment ratio": 2.9}
{"variant": "YVIL", "enrichment ratio": "≤ 0.25"}
{"variant": "LYCG", "enrichment ratio": "≤ 0.25"}
{"variant": "RRIS", "enrichment ratio": "≤ 0.25"}
{"variant": "NHAY", "enrichment ratio": "≤ 0.25"}
{"variant": "QIHN", "enrichment ratio": "≤ 0.25"}
{"variant": "YWDR", "enrichment ratio": "≤ 0.25"}
{"variant": "YHEQ", "enrichment ratio": "≤ 0.25"}
{"variant": "IKMW", "enrichment ratio": "≤ 0.25"}
{"variant": "ASMV", "enrichment ratio": 7.76}
{"variant": "KSVE", "enrichment ratio": "≤ 0.25"}
{"variant": "ASMS", "enrichment ratio": 5.31}
{"variant": "ASEG", "enrichment ratio": "≤ 0.25"}
{"variant": "ASHE", "enrichment ratio": "≤ 0.25"}
{"variant": "ASVE", "enrichment ratio": 21.7}
{"variant": "ASTG", "enrichment ratio": 14.7}
{"variant": "ASMI", "enrichment ratio": 13.5}
{"variant": "ASIG", "enrichment ratio": 12}
{"variant": "ASWG", "enrichment ratio": "≤ 0.25"}
{"variant": "PNRW", "enrichment ratio": "≤ 0.25"}
{"variant": "LAVR", "enrichment ratio": "≤ 0.25"}
{"variant": "IMSG", "enrichment ratio": "≤ 0.25"}
{"variant": "RHEW", "enrichment ratio": "≤ 0.25"}
{"variant": "QSKD", "enrichment ratio": "≤ 0.25"}
{"variant": "VADS", "enrichment ratio": "≤ 0.25"}
{"variant": "DWYQ", "enrichment ratio": "≤ 0.25"}
{"variant": "YRSW", "enrichment ratio": "≤ 0.25"}
{"variant": "VCAS", "enrichment ratio": "≤ 0.25"}
{"variant": "MTAS", "enrichment ratio": 12}
{"variant": "YTAS", "enrichment ratio": "≤ 0.25"}
{"variant": "MAAS", "enrichment ratio": 1.31}
{"variant": "KMAS", "enrichment ratio": "≤ 0.25"}
{"variant": "MMAS", "enrichment ratio": 15.4}
{"variant": "MFAS", "enrichment ratio": "≤ 0.25"}
{"variant": "DMAS", "enrichment ratio": "≤ 0.25"}
{"variant": "TMAS", "enrichment ratio": 15}
{"variant": "MKAS", "enrichment ratio": "≤ 0.25"}
{"variant": "MCAS", "enrichment ratio": 14}
{"variant": "ICAS", "enrichment ratio": "≤ 0.25"}
{"variant": "NQNV", "enrichment ratio": "≤ 0.25"}
{"variant": "NTIL", "enrichment ratio": "≤ 0.25"}
{"variant": "MCAI", "enrichment ratio": 8.95}
{"variant": "GQFV", "enrichment ratio": "≤ 0.25"}
{"variant": "PTRG", "enrichment ratio": "≤ 0.25"}
{"variant": "IQLY", "enrichment ratio": "≤ 0.25"}
{"variant": "QVYW", "enrichment ratio": "≤ 0.25"}
{"variant": "GCPS", "enrichment ratio": "≤ 0.25"}
{"variant": "KSMN", "enrichment ratio": "≤ 0.25"}
{"variant": "NHMN", "enrichment ratio": "≤ 0.25"}
{"variant": "GGMN", "enrichment ratio": "≤ 0.25"}
{"variant": "TSMN", "enrichment ratio": 12.3}
{"variant": "FSMN", "enrichment ratio": 1.56}
{"variant": "SHMN", "enrichment ratio": "≤ 0.25"}
{"variant": "THMN", "enrichment ratio": 12.7}
